A word on the AC50: it is the midpoint of the concentration-response curve, whichever way the signal moves.

Inconclusive results are not listed. Activity calls are given as the source filed them. How the source made its calls, unless noted: active means hit-call score of the fitted dose curve at least 0.9, where 1 is the maximum; inactive means score below 0.9.

The target of assay [1] is Oxysterols receptor LXR-beta (Homo sapiens) (UniProt P55055). Put plainly: ATG_LXRb_TRANS: Attagene TRANS-FACTORIAL HepG2 Assay for human Liver X Receptor beta (LXRb) (AID 2282981; active means hit-call score of the fitted dose curve at least 0.9, where 1 is the maximum). As to conditions: HepG2 Attagene TRANS GAL4-LXRb reporter, mRNA. The method in brief:
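Gain-of-signal mRNA reporter endpoint, DMSO as negative control. Transiently transfected HepG2 cells carrying the NR-Gal4 chimera and GAL4-UAS reporter units were treated 24 h; transcripts quantified by RT-PCR and capillary electrophoresis fluorescence.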

A short description of assay [2]: ATG_M_06_TRANS: Attagene TRANS-FACTORIAL HepG2 Assay for M06 Transcription Factor (Internal Marker) (AID 2282983; active means hit-call score of the fitted dose curve at least 0.9, where 1 is the maximum). As to conditions: HepG2 Attagene TRANS M06 internal marker reporter. In short, it runs like this:
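Cells: HepG2, transient multi-reporter transfection. Exposure: 24 h. Detection: RT-PCR, 6-FAM labelling, HpaI digestion (2 h, 37 °C), capillary electrophoresis. Baseline: DMSO.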

Assay [3] is described as follows: ATG_M_32_TRANS: Attagene TRANS-FACTORIAL HepG2 Assay for M32 Transcription Factor (Internal Marker) (AID 2282984; active means hit-call score of the fitted dose curve at least 0.9, where 1 is the maximum;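 further: transcript level of a background control reporter unit measured by RT-PCR and capillary electrophoresis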). As to conditions: HepG2 Attagene TRANS M32 internal marker reporter. The method in brief: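 Capillary electrophoresis of 6-FAM-labelled reporter fragments gives the signal; data fitted for gain over DMSO negative control. Source: HepG2 cells bearing transient multiple reporter transcription units, 24 h exposure.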

Assay [4] concerns the target Nuclear receptor subfamily 4 group A member 2 (Homo sapiens) (UniProt P43354). Nature of the assay: ATG_NURR1_TRANS: Attagene TRANS-FACTORIAL HepG2 Assay for human Nuclear Receptor Related Protein 1 (NURR1) (AID 2282985; active means hit-call score of the fitted dose curve at least 0.9, where 1 is the maximum). Particulars: HepG2 Attagene TRANS reporter, mRNA readout. In short, it runs like this: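 HepG2 / transient MRTU transfection / 24 h compound exposure / RT-PCR + CE fluorescence of reporter mRNA / gain-of-signal vs DMSO.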

Assay [5] addresses Transcriptional activator Myb (Homo sapiens) (UniProt P10242). Put plainly: ATG_Myb_CIS: Attagene CIS-FACTORIAL HepG2 Assay for human Myeloblastosis (Myb) Proto-Oncogene Transcription Factor (AID 2282986). As to conditions: HepG2 Attagene CIS-FACTORIAL Myb reporter transcription; actives raise or lower the signal. The method in brief: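 Steps: transfect HepG2 with cis-regulated reporter units; dose with chemical for 24 h; isolate RNA, reverse-transcribe, PCR-amplify and FAM-label reporter sequences; digest with HpaI; resolve by capillary electrophoresis. Activity fitted in both directions relative to DMSO.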

Assay [6] deals with Nuclear respiratory factor 1 (Homo sapiens) (UniProt Q16656). Nature of the assay: ATG_NRF1_CIS: Attagene CIS-FACTORIAL HepG2 Assay for human Nuclear Respiratory Factor 1 (NRF1) Orphan Gene (AID 2282987). As to conditions: HepG2 NRF1 cis-element reporter, Attagene multiplex; actives raise or lower the signal. The method in brief:
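Fluorescence intensity of labelled reporter cDNA fragments, resolved by capillary electrophoresis, served as readout for NRF1 cis-element activity. Transiently transfected HepG2 cells were dosed for 24 hours; activity in either direction was fitted against DMSO negative control.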

A short description of assay [7]: ATG_NFI_CIS: Attagene CIS-FACTORIAL HepG2 Assay for human Nuclear Factor I (NFI) (AID 2282989). Particulars: HepG2 cis-regulatory reporter, NFI response element transcription; actives raise or lower the signal. In short, it runs like this:
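Reporter transcripts were measured by RT-PCR with fluorescent primer extension and capillary electrophoresis 24 h post-treatment. HepG2 cells carried transiently transfected cis-regulated reporter constructs reporting endogenous factor activity; gain or loss fitted against DMSO baseline.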

The target in assay [8] is Myc proto-oncogene protein (Homo sapiens) (UniProt P01106). Put plainly: ATG_Myc_CIS: Attagene CIS-FACTORIAL HepG2 Assay for human Myelocytomatosis (Myc) Proto-Oncogene Transcription Factor (AID 2282990). As to conditions: HepG2, Attagene cis-reporter transcription factor activity; actives raise or lower the signal. In short, it runs like this:
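Transiently transfected HepG2 cells bearing cis-promoter reporter units for endogenous transcription factors; 24 h exposure. Reporter mRNA measured by RT-PCR, 6-FAM primer extension, HpaI cut and capillary electrophoresis; bidirectional fit relative to DMSO.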

Assay [9] deals with Hepatocyte nuclear factor 4-alpha (Homo sapiens) (UniProt P41235). Nature of the assay: ATG_HNF4a_TRANS: Attagene TRANS-FACTORIAL HepG2 Assay for human Hepatocyte Nuclear Factor 4 alpha (HNF4a) (AID 2282982; active means hit-call score of the fitted dose curve at least 0.9, where 1 is the maximum). Particulars: HepG2 HNF4a transactivation reporter, mRNA readout. The method in brief: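 Gain-of-signal mRNA induction, relative to DMSO vehicle, was read after 24 h compound treatment of HepG2 cells bearing transfected GAL4-UAS reporters. Detection used RT-PCR, 6-FAM primer extension and capillary electrophoresis.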
Chain of Hepatocyte nuclear factor 4-alpha (Homo sapiens) (P41235 whole entry, looked up, the tested form may be a part): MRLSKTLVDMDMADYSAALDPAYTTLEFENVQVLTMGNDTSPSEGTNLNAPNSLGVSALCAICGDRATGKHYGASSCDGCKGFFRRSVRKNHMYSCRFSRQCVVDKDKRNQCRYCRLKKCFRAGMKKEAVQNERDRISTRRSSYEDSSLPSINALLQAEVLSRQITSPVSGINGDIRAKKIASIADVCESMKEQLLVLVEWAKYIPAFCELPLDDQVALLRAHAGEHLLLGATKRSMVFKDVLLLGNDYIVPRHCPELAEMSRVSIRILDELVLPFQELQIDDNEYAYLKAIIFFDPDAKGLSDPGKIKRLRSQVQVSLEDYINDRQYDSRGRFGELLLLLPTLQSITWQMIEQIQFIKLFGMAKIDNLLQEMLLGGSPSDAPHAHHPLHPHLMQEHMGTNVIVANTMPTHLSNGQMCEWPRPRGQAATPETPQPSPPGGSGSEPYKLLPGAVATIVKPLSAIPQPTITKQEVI

Chain of Nuclear receptor subfamily 4 group A member 2 (Homo sapiens) (P43354 whole entry, looked up): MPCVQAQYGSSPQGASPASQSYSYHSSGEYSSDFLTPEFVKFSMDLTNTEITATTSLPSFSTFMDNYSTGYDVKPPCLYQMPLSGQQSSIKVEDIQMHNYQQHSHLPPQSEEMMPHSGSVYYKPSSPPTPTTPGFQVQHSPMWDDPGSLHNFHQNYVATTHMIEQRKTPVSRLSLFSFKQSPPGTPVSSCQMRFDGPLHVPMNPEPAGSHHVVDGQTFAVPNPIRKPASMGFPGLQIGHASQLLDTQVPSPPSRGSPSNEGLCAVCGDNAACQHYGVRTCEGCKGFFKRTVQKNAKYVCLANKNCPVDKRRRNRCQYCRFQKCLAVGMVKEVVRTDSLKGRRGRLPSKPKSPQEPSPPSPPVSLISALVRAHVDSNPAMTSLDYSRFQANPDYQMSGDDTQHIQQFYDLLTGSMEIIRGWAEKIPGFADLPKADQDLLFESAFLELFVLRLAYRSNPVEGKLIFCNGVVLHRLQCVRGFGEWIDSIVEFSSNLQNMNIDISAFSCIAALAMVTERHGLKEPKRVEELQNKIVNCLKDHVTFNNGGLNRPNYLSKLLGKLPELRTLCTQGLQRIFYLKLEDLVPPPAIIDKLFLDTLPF
Chain of Transcriptional activator Myb (Homo sapiens) (P10242 whole entry, looked up): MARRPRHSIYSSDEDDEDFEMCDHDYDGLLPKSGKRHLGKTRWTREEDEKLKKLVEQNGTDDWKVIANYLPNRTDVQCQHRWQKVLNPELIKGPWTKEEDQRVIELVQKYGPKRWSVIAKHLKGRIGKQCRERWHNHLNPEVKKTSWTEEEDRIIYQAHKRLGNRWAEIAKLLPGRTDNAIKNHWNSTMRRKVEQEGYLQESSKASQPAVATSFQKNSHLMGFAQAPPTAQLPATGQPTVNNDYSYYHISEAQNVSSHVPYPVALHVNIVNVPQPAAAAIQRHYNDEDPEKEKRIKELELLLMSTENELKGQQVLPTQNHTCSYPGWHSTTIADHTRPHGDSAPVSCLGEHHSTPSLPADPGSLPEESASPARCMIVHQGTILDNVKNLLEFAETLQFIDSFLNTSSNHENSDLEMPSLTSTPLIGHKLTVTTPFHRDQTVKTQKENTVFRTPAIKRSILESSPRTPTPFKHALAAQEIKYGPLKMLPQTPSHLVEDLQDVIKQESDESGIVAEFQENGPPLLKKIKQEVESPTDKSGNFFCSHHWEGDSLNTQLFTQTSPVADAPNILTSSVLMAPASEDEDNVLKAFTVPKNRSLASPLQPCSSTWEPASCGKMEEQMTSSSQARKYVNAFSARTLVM
Chain of Nuclear respiratory factor 1 (Homo sapiens) (Q16656 whole entry, looked up, the tested form may be a part): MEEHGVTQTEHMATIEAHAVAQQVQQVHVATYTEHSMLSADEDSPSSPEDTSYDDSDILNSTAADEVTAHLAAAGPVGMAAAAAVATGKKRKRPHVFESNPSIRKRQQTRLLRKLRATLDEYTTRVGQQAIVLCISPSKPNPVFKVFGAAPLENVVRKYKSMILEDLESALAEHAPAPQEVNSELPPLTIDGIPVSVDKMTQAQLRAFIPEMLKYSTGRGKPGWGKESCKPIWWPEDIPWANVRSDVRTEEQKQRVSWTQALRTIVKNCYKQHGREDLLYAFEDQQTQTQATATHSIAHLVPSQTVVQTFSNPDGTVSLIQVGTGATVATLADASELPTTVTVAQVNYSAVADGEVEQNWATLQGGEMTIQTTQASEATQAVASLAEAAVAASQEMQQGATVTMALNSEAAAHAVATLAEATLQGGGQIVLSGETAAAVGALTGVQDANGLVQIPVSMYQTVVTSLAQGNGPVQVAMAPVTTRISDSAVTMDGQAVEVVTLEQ
Chain of Oxysterols receptor LXR-beta (Homo sapiens) (P55055 whole entry, looked up, the tested form may be a part): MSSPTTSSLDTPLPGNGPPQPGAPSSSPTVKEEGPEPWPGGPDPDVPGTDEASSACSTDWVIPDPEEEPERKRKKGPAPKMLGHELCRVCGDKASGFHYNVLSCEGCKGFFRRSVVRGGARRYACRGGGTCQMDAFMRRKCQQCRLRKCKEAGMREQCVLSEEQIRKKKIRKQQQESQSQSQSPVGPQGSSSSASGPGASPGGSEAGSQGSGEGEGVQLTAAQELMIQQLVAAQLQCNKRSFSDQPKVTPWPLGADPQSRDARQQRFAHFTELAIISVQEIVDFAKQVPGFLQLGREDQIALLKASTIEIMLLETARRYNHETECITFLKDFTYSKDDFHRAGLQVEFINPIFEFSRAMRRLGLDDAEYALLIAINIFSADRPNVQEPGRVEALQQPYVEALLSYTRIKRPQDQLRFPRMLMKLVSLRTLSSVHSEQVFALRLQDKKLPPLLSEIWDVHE
Chain of Myc proto-oncogene protein (Homo sapiens) (P01106 whole entry, looked up): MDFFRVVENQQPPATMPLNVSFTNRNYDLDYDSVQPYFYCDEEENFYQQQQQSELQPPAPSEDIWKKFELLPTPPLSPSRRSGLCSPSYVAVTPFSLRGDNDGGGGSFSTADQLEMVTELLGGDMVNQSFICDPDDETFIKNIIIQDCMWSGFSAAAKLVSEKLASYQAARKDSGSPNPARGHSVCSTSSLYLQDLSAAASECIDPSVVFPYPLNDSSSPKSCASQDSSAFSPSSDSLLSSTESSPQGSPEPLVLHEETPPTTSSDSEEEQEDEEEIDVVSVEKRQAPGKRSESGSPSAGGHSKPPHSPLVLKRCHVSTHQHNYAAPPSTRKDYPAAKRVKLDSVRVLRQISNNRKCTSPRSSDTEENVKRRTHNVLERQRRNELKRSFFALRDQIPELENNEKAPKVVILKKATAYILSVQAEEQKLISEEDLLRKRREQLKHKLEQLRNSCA

With `CN(C)[C@@H]1C(=O)C(C(N)=O)=C(O)[C@@]2(O)C(=O)C3=C(O)c4c(O)ccc(Cl)c4[C@@](C)(O)[C@H]3C[C@@H]12`, the outcome in [1], in [2], in [3], in assay [4], in [5] and in [6] was inactive. In addition, the outcome in [7] and in assay [8] was inactive.
As to `O=C(O)COc1ccc(Cl)cc1`, the call in [1], in assay [9], in assay [2], in assay [3], in assay [5] and in assay [6] was inactive. Besides, the result in assay [7] and in assay [8] was inactive.
For `NC(=O)CCl`, the outcome in [1], in [9], in assay [2], in [3], in [4] and in assay [5] was inactive. Also, the outcome in [7] and in assay [8] was inactive.
Turning to `NNCCO`, the outcome in assay [1], in assay [9], in assay [5], in [6], in assay [7] and in [8] was inactive.
Consider `Nc1nc(N)nc(Cl)n1`, for which the call in assay [1], in assay [9], in [3], in assay [5], in assay [6] and in assay [7] was inactive. Further, the outcome in [8] was inactive.
In the case of `ClCc1ccccc1CCl`, the compound was classed as inactive in assay [1], in [9], in assay [3], in assay [4], in [5] and in assay [6]. The call in [7] was inactive. Further, in assay [8], the AC50 was 33.4 µM (active).
Take `CC(C)[N+](=O)[O-]`: the compound was called inactive in [1], in assay [9], in [2], in assay [3], in assay [5] and in assay [6]. Also, the compound was classed as inactive in assay [7] and in assay [8].
For the compound `N#CCC#N`, the outcome in assay [1], in assay [9], in assay [2], in [4], in assay [5] and in assay [6] was inactive. Also, the result in [7] and in assay [8] was inactive.
On to `Nc1c(Oc2ccccc2)cc(O)c2c1C(=O)c1ccccc1C2=O`, for which the call in [1], in [9], in assay [2], in [3], in [4] and in [5] was inactive. Besides, the result in [7] and in [8] was inactive.
On to `Clc1cnc(Oc2ccc(Oc3ncc(Cl)cc3Cl)cc2)c(Cl)c1`, for which the outcome in assay [1], in assay [9], in assay [4], in [5], in assay [6] and in assay [7] was inactive. Moreover, in [8], the compound was called inactive.
In the case of `Cc1ccc(CCl)cc1`, the call in assay [1], in assay [9], in assay [3], in assay [5], in [6] and in assay [7] was inactive. The result in assay [8] was inactive.
As for `C[C@@H]1O[C@@H](O[C@H]2C[C@@H](O)[C@]3(CO)[C@H]4[C@H](O)C[C@]5(C)[C@@H](C6=CC(=O)OC6)CC[C@]5(O)[C@@H]4CC[C@]3(O)C2)[C@H](O)[C@H](O)[C@H]1O`, the result in assay [1], in assay [9], in [2], in assay [4] and in assay [8] was inactive. The half-maximal activity concentration (AC50) in assay [5] is 0.328 µM (active); in [7] it was 0.645 µM (active).
With `c1csc(-c2ccc(-c3cccs3)s2)c1`, the call in assay [1], in assay [9], in assay [3], in assay [5], in assay [6] and in assay [7] was inactive. In [8], the call was inactive. Moreover, the AC50 in [4] is 3.59 µM (active).
Turning to `CCCCCCCCCCCCBr`, the result in assay [1], in assay [9], in assay [2], in assay [5], in assay [6] and in [7] was inactive. Moreover, the compound was classed as inactive in assay [8].
Consider `Clc1cc(C(Cl)(Cl)Cl)cnc1Cl`, for which the compound was called inactive in [1], in [9] and in [5]. Also, the AC50 in [7] is 44.8 µM (active); in assay [8] it was 55.5 µM (active).
Consider `O=C(O)CC(O)(CC(=O)O)C(=O)O`, for which the result in assay [1], in [9], in assay [2], in assay [5], in [6] and in assay [7] was inactive. In addition, the call in assay [8] was inactive. Also, in assay [4], the AC50 was 6.74 µM (active).
For the compound `Brc1ccc(Oc2c(Br)cc(Br)cc2Br)c(Br)c1`, the call in assay [1], in assay [9], in assay [2], in assay [3], in assay [4] and in assay [5] was inactive. The call in assay [7] and in [8] was inactive.

For the origin of these results see PubChem BioAssay (EPA / NIEHS).
